The supplement of paper PMC8728848
Many of the other results were omitted from the sample, so the strongest signals are more common in it than they were.

Columns and labels:
Assay in all cases: glycan array binding signal (z-score within array); higher = stronger binding
Conditions in all cases: glycan notation: IUPAC condensed, linker removed; mutation: I144G
[1] = molecular target: Fuc(a1-2)Gal(b1-3)GalNAc(b1-3)Gal(a1-4)Gal(b1-4)Glc
Summary of the method: (§1)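 The binding signal is a Z-score computed within each array and averaged over linkers. Arrays of the same protein sequence at different concentrations or buffers were also averaged together. Data originate from 3228 arrays in the Consortium for Functional Glycomics database, kept only where the protein sequence was available.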

[2] = molecular target: Fuc(a1-2)Gal(b1-3)GlcNAc(b1-3)[Fuc(a1-2)Gal(b1-3)GlcNAc(b1-6)]GalNAc
Summary of the method: as §1

[3] = molecular target: Fuc(a1-2)Gal(b1-4)[Fuc(a1-3)]GlcNAc(b1-3)[Neu5Ac(a2-6)Gal(b1-4)GlcNAc(b1-6)]Gal(b1-4)Glc
Summary of the method: as §1

[4] = molecular target: Fuc(a1-2)[Gal(a1-3)]Gal(b1-4)GlcNAc(b1-6)GalNAc
Summary of the method: as §1

[5] = molecular target: Fuc(a1-2)[GalNAc(a1-3)]Gal
Summary of the method: as §1

[6] = molecular target: Fuc(a1-2)[GalNAc(a1-3)]Gal(b1-3)GlcNAc(b1-2)Man(a1-3)[Fuc(a1-2)[GalNAc(a1-3)]Gal(b1-3)GlcNAc(b1-2)Man(a1-6)]Man(b1-4)GlcNAc(b1-4)[Fuc(a1-6)]GlcNAc
Summary of the method: as §1

[7] = molecular target: Gal(a1-3)Gal(b1-4)GlcNAc(b1-2)Man(a1-3)[Gal(a1-3)Gal(b1-4)GlcNAc(b1-2)Man(a1-6)]Man(b1-4)GlcNAc(b1-4)GlcNAc
Summary of the method: as §1

[8] = molecular target: Gal(a1-4)Gal(b1-4)GlcNAc(b1-3)Gal(b1-4)Glc
Summary of the method: as §1

Gal(b1-3)Gal(b1-4)GlcNAc = molecular target: Gal(b1-3)Gal(b1-4)GlcNAc
Summary of the method: as §1

[9] = molecular target: Gal(b1-3)GalNAc(b1-4)[Neu5Ac(a2-3)]Gal(b1-4)Glc
Summary of the method: as §1

[10] = molecular target: Gal(b1-4)GlcNAc(b1-3)Gal(b1-3)GalNAc
Summary of the method: as §1

Gal3S(b1-3)GalNAc = molecular target: Gal3S(b1-3)GalNAc
Summary of the method: as §1

[11] = molecular target: GlcA3S(b1-3)Gal(b1-4)GlcNAc(b1-2)Man
Summary of the method: as §1

[12] = molecular target: GlcA3S(b1-3)Gal(b1-4)GlcNAc(b1-3)Gal(b1-4)Glc
Summary of the method: as §1

[13] = molecular target: GlcNAc(b1-2)Man(a1-3)[GlcNAc(b1-4)][GlcNAc(b1-2)Man(a1-6)]Man(b1-4)GlcNAc(b1-4)[Fuc(a1-6)]GlcNAc
Summary of the method: as §1

[14] = molecular target: GlcNAc(b1-3)Gal(b1-3)GalNAc
Summary of the method: as §1

GlcNAc(b1-6)GalNAc = molecular target: GlcNAc(b1-6)GalNAc
Summary of the method: as §1

[15] = molecular target: Neu5Ac(a2-3)Gal(b1-3)GalNAc
Summary of the method: as §1

[16] = molecular target: Neu5Ac(a2-3)Gal(b1-3)GalNAc(b1-3)Gal(a1-4)Gal(b1-4)Glc
Summary of the method: as §1

[17] = molecular target: Neu5Ac(a2-3)Gal(b1-3)GalNAc(b1-4)[Neu5Ac(a2-3)]Gal(b1-4)Glc
Summary of the method: as §1

[18] = molecular target: Neu5Ac(a2-3)Gal(b1-3)GalNAc6S
Summary of the method: as §1

[19] = molecular target: Neu5Ac(a2-3)Gal(b1-3)[GlcNAc(b1-6)]GalNAc
Summary of the method: as §1

[20] = molecular target: Neu5Ac(a2-3)Gal(b1-4)GlcNAc(b1-2)Man(a1-3)[GlcNAc(b1-4)][Neu5Ac(a2-3)Gal(b1-4)GlcNAc(b1-2)Man(a1-6)]Man(b1-4)GlcNAc(b1-4)GlcNAc
Summary of the method: as §1

[21] = molecular target: Neu5Ac(a2-3)Gal(b1-4)GlcNAc(b1-2)[Neu5Ac(a2-3)Gal(b1-4)GlcNAc(b1-6)]Man(a1-6)[Neu5Ac(a2-3)Gal(b1-4)GlcNAc(b1-2)Man(a1-3)][GlcNAc(b1-4)]Man(b1-4)GlcNAc(b1-4)GlcNAc
Summary of the method: as §1

[22] = molecular target: Neu5Ac(a2-3)Gal(b1-4)GlcNAc(b1-3)Gal
Summary of the method: as §1

[23] = molecular target: Neu5Ac(a2-6)Gal(b1-4)GlcNAc(b1-2)Man(a1-3)[Neu5Ac(a2-6)Gal(b1-4)GlcNAc(b1-2)Man(a1-6)]Man(b1-4)GlcNAc(b1-4)GlcNAc
Summary of the method: as §1

[24] = molecular target: Neu5Ac(a2-6)Gal(b1-4)GlcNAc(b1-2)Man(a1-3)[Neu5Ac(a2-6)Gal(b1-4)GlcNAc(b1-2)Man(a1-6)]Man(b1-4)GlcNAc(b1-4)[Fuc(a1-6)]GlcNAc
Summary of the method: as §1

[25] = molecular target: Neu5Ac(a2-6)Gal(b1-4)GlcNAc(b1-3)Gal(b1-4)GlcNAc
Summary of the method: as §1

[26] = molecular target: Neu5Ac(a2-6)Gal(b1-4)GlcNAc(b1-3)Gal(b1-4)[Fuc(a1-3)]GlcNAc(b1-3)Gal(b1-4)[Fuc(a1-3)]GlcNAc
Summary of the method: as §1

[27] = molecular target: Neu5Ac(a2-8)Neu5Ac(a2-3)Gal(b1-3)GalNAc(b1-4)[Neu5Ac(a2-3)]Gal(b1-4)Glc
Summary of the method: as §1

[28] = molecular target: Neu5Ac9Ac(a2-3)Gal(b1-3)GlcNAc
Summary of the method: as §1

Neu5Gc(a2-6)GalNAc = molecular target: Neu5Gc(a2-6)GalNAc
Summary of the method: as §1

[29] = molecular target: Neu5Gc(a2-8)Neu5Ac(a2-3)Gal(b1-4)GlcNAc
Summary of the method: as §1

[30] = molecular target: Neu5Gc(a2-8)Neu5Gc(a2-3)Gal(b1-4)GlcNAc
Summary of the method: as §1

B1: rAAL-I144G (Agrocybe aegerita), Q6WY08 (protein)
chain: MQGVNIYNISAGTSVDLAAPVTTGDIVTFFSSALNLNAGAGNPNNTTLNLFAENGAYLLHIAFRLQENVIIFNSRQPDGPWLVEQRVSDVANQFAGIDGKAMVTVFDHGDKYQVVINEKTVIQYTKQISGLTLSLSYNATEETSGFSTVVEAVTYTGLALEHHHHHH
B1 was tested, and the “glycan array binding signal (z-score)” value [1] was -0.112, the “glycan array binding signal (z-score)” value [2] was -0.208 and the “glycan array binding signal (z-score)” value [3] was -0.075. The “glycan array binding signal (z-score)” value [4] was -0.088, the “glycan array binding signal (z-score)” value [5] was -0.166 and the “glycan array binding signal (z-score)” value [6] was -0.134. For the same binder, the “glycan array binding signal (z-score)” value [7] was 2.88, the “glycan array binding signal (z-score)” value [8] was -0.026 and the “glycan array binding signal (z-score)” value (Gal(b1-3)Gal(b1-4)GlcNAc) was -0.134. For the same binder, the “glycan array binding signal (z-score)” value [9] was -0.191, the “glycan array binding signal (z-score)” value [10] was -0.191 and the “glycan array binding signal (z-score)” value (Gal3S(b1-3)GalNAc) was 17.3. The “glycan array binding signal (z-score)” value [11] was 11.8, the “glycan array binding signal (z-score)” value [12] was 9.46 and the “glycan array binding signal (z-score)” value [13] was -0.15. For the same binder, the “glycan array binding signal (z-score)” value [14] was -0.103, the “glycan array binding signal (z-score)” value (GlcNAc(b1-6)GalNAc) was -0.16 and the “glycan array binding signal (z-score)” value [15] was 1.67. The “glycan array binding signal (z-score)” value [16] was 1.35, the “glycan array binding signal (z-score)” value [17] was 1.33 and the “glycan array binding signal (z-score)” value [18] was 4.09. The “glycan array binding signal (z-score)” value [19] was 1.74, the “glycan array binding signal (z-score)” value [20] was 1.63 and the “glycan array binding signal (z-score)” value [21] was -0.073. The “glycan array binding signal (z-score)” value [22] was -0.059, the “glycan array binding signal (z-score)” value [23] was -0.111 and the “glycan array binding signal (z-score)” value [24] was -0.049. The “glycan array binding signal (z-score)” value [25] was -0.176, the “glycan array binding signal (z-score)” value [26] was -0.095 and the “glycan array binding signal (z-score)” value [27] was 1.99. For the same binder, the “glycan array binding signal (z-score)” value [28] was -0.174, the “glycan array binding signal (z-score)” value (Neu5Gc(a2-6)GalNAc) was -0.086 and the “glycan array binding signal (z-score)” value [29] was -0.169. For the same binder, the “glycan array binding signal (z-score)” value [30] was -0.122.
